According to PubChem BioAssay:
For part of these data: Entries with a potency or affinity are not part of this list. Active and inactive are the calls of the source. Unless noted, the rule behind the calls is not given here.

What follows are compounds tested against Protein kinase 7 (PK7), Plasmodium falciparum 3D7 (PF3D7_0213400) (UniProt Q7YTF7) (assay: inhibition of Plasmodium PK7 catalytic activity – biochemical, TCAMS antimalarial set, Kinase-Glo luminescence (AID 1159587)). Conditions: recombinant PfPK7, Kinase-Glo ATP depletion luminescence.
Protein kinase 7 (PK7), Plasmodium falciparum 3D7 (PF3D7_0213400), sequence (Q7YTF7 1-343): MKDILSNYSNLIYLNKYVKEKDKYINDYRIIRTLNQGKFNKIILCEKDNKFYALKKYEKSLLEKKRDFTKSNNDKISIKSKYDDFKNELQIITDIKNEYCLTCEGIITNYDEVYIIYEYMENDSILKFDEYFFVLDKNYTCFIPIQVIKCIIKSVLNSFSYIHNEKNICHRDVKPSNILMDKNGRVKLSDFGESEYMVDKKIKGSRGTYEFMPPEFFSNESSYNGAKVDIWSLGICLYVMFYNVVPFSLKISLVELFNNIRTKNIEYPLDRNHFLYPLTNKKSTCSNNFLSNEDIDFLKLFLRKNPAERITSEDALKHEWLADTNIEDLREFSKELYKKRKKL

outcome, inactive:
Clc1ccc(Nc2nc(Nc3ccc(Cl)c(Cl)c3)nc(Sc3nc4ccccc4[nH]3)n2)cc1Cl, CCc1c(C)c2ccc3c(c2oc1=O)CN(CCc1ccc(F)cc1)CO3, c1cc(CN2CCc3ccccc3CC2)cc(-c2c[nH]c3nc(NC4CCCC4)ncc23)c1, C[C@H](N[C@H]1CCCc2c1[nH]c1ccc(Br)cc21)c1ccccc1, CCCCc1cc(NCc2ccncc2)nc(Nc2ccccc2)n1, CCC1CN(S(=O)(=O)c2ccc3c(c2)NC(=O)CC(=O)N3)c2cc(Cl)ccc2O1 (stereo not drawn), Cc1cccc(Nc2nccc(NCC(O)c3ccc(C(F)(F)F)cc3)n2)c1 (stereo not drawn), CCCCCc1cnc2nc(N)nc(N)c2c1, CCCCCCCN1CC[C@@H](CCCc2ccnc3ccc(OCCC4CCNCC4)cc23)[C@@H](CC)C1, CCOCCCn1c(=N)c(C(=O)NC(C)c2ccccc2)cc2c(=O)n3cccc(C)c3nc21 (stereo not drawn), O=S(=O)(NCCN1CCCC1)c1ccc(-c2ccc(CNCc3ccc(F)cc3)cc2)cc1, CCN(CC)c1ccc(-c2nc3ncc(Cl)cc3[nH]2)cc1, CC(C)(C)c1ccc(CN2CCC(CNC(=O)c3cc(-c4ccccc4F)cs3)C2)cc1 (stereo not drawn), COc1ccc2nccc([C@@H](O)CN3CCC(NC(=O)C(c4ccsc4)N4CCN(c5ccccc5OC)CC4)CC3)c2c1 (stereo partly drawn), CC(CN(C)C)C(=O)Nc1cccc(-c2ccc(-c3nc4ccccc4[nH]3)cc2)c1 (stereo not drawn), CC(C)(C)CNc1noc(-c2sccc2Br)n1, Cc1ccc2c(Cl)c(C(=O)N3CC(C)OC(C)C3)sc2c1 (stereo not drawn), O=C(O[C@@H]1CN[C@H](C#Cc2cc3ncnc(Nc4ccc5c(cnn5Cc5cccc(F)c5)c4)c3s2)C1)N1CCCC1, COc1ccc2c(c1)Sc1ccccc1C(N1CCN(CCO)CC1)C2 (stereo not drawn), CC(=O)N[C@@H]1c2cc(C(C)=O)ccc2OC(C)(C)[C@@H]1O, O=C(/C=C/c1ccc(Cl)cc1Cl)N1CCC(CCN2CCC(c3c[nH]c4ccccc34)CC2)CC1, COC(=O)c1cccc(CNCc2cccc(-c3ccc(-c4nc5c(C)cccc5[nH]4)s3)c2)c1, CS(=O)(=O)n1c(CN2CCN(c3ncc(C(F)(F)F)cc3Cl)CC2)nc2ccccc21, Cc1ccc(Nc2nc3cc(N(C)c4ccnc(Nc5cccc(CS(C)(=O)=O)c5)n4)ccc3o2)cc1, O=C(Nc1ccc2c(c1)CCN(C1CCC1)CC2)c1cn(-c2ccccc2)nc1-c1ccccc1, COc1ccc(C2c3cc(OC)c(OC)cc3C(=NO)C2C)cc1OC (stereo not drawn), CN(C)CCC1CCN(CCS(=O)(=O)c2cccc(Nc3ncc(-c4cccc(F)c4)cn3)c2)CC1, COc1ccc2ncc(F)c(CCN3CCC(NCc4cc5c(cn4)OCCS5)CC3)c2c1, CC(C)c1ccc(OCC(O)CN(CCN2CCOCC2)C(=O)Nc2ccc(Br)cc2)cc1 (stereo not drawn), COc1ccccc1N1CCN(C(C(=O)NCc2ccc3c(c2)OCO3)c2ccc3c(c2)OCCCO3)CC1 (stereo not drawn), COc1ccc2nccc([C@@H](O)CN3CCC(NC(=O)C(c4cc5ccccc5s4)N4CCN(c5ccccc5OC)CC4)CC3)c2c1 (stereo partly drawn), O=C(NCCCCCN1CCC(c2ccc(O)cc2)CC1)c1ccc(-c2ccccc2)cc1, CCc1cccc2sc(N3CCN(C(=O)c4ccc([N+](=O)[O-])o4)CC3)nc12, Cc1nc2nc(N)nc(N)c2c(C)c1Cc1ccccc1, CC(C(=O)OCCOCn1cnc2c(=O)[nH]c(N)nc21)N(C)C(=O)OC(C)(C)C (stereo not drawn), CCc1c(CCNCCCCCCNC(C)(C)Cc2ccc3c(c2CC)OCO3)ccc(OC)c1OC, COc1ccc(OCCCN2CCCCC2)cc1S(=O)(=O)c1ccc(OCc2ccc(C(F)(F)F)cc2)cc1, CC1(C)N=C(N)N=C(N)N1c1cccc(I)c1, CCCCN1CCN(CCCNc2c3ccccc3nc3ccccc23)CC1

These compounds were tested against Calcium-dependent protein kinase 4 (Plasmodium falciparum (isolate 3D7)) (UniProt Q8IBS5) (assay: PfCDPK4 kinase inhibitors, biochemical, TCAMS library (AID 1159588; cut-off not given, nearly all actives have IC50 up to about 0.91 µM)). Conditions: recombinant PfCDPK4, Kinase-Glo ATP depletion luminescence.
Calcium-dependent protein kinase 4 (Plasmodium falciparum (isolate 3D7)), sequence (Q8IBS5 whole entry, looked up): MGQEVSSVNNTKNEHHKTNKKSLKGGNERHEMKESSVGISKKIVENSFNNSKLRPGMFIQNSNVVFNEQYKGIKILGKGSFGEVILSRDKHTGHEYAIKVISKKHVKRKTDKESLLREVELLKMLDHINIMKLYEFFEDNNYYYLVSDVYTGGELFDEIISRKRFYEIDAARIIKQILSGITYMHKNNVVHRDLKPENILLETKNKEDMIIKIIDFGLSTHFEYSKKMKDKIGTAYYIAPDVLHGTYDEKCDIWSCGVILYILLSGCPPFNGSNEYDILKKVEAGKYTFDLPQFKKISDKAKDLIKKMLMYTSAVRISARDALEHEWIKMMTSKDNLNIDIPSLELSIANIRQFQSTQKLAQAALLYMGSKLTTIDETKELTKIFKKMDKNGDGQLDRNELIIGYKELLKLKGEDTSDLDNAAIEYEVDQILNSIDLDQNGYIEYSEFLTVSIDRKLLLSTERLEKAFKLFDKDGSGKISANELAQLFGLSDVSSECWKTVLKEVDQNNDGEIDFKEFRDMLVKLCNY

outcome, inactive:
Clc1ccc(Nc2nc(Nc3ccc(Cl)c(Cl)c3)nc(Sc3nc4ccccc4[nH]3)n2)cc1Cl, CCc1c(C)c2ccc3c(c2oc1=O)CN(CCc1ccc(F)cc1)CO3, c1cc(CN2CCc3ccccc3CC2)cc(-c2c[nH]c3nc(NC4CCCC4)ncc23)c1, C[C@H](N[C@H]1CCCc2c1[nH]c1ccc(Br)cc21)c1ccccc1, CCCCc1cc(NCc2ccncc2)nc(Nc2ccccc2)n1, CCC1CN(S(=O)(=O)c2ccc3c(c2)NC(=O)CC(=O)N3)c2cc(Cl)ccc2O1 (stereo not drawn), Cc1cccc(Nc2nccc(NCC(O)c3ccc(C(F)(F)F)cc3)n2)c1 (stereo not drawn), CCCCCc1cnc2nc(N)nc(N)c2c1, CCCCCCCN1CC[C@@H](CCCc2ccnc3ccc(OCCC4CCNCC4)cc23)[C@@H](CC)C1, CCOCCCn1c(=N)c(C(=O)NC(C)c2ccccc2)cc2c(=O)n3cccc(C)c3nc21 (stereo not drawn), O=S(=O)(NCCN1CCCC1)c1ccc(-c2ccc(CNCc3ccc(F)cc3)cc2)cc1, CCN(CC)c1ccc(-c2nc3ncc(Cl)cc3[nH]2)cc1, CC(C)(C)c1ccc(CN2CCC(CNC(=O)c3cc(-c4ccccc4F)cs3)C2)cc1 (stereo not drawn), COc1ccc2nccc([C@@H](O)CN3CCC(NC(=O)C(c4ccsc4)N4CCN(c5ccccc5OC)CC4)CC3)c2c1 (stereo partly drawn), CC(CN(C)C)C(=O)Nc1cccc(-c2ccc(-c3nc4ccccc4[nH]3)cc2)c1 (stereo not drawn), CC(C)(C)CNc1noc(-c2sccc2Br)n1, Cc1ccc2c(Cl)c(C(=O)N3CC(C)OC(C)C3)sc2c1 (stereo not drawn), O=C(O[C@@H]1CN[C@H](C#Cc2cc3ncnc(Nc4ccc5c(cnn5Cc5cccc(F)c5)c4)c3s2)C1)N1CCCC1, COc1ccc2c(c1)Sc1ccccc1C(N1CCN(CCO)CC1)C2 (stereo not drawn), CC(=O)N[C@@H]1c2cc(C(C)=O)ccc2OC(C)(C)[C@@H]1O, O=C(/C=C/c1ccc(Cl)cc1Cl)N1CCC(CCN2CCC(c3c[nH]c4ccccc34)CC2)CC1, COC(=O)c1cccc(CNCc2cccc(-c3ccc(-c4nc5c(C)cccc5[nH]4)s3)c2)c1, CS(=O)(=O)n1c(CN2CCN(c3ncc(C(F)(F)F)cc3Cl)CC2)nc2ccccc21, Cc1ccc(Nc2nc3cc(N(C)c4ccnc(Nc5cccc(CS(C)(=O)=O)c5)n4)ccc3o2)cc1, O=C(Nc1ccc2c(c1)CCN(C1CCC1)CC2)c1cn(-c2ccccc2)nc1-c1ccccc1, COc1ccc(C2c3cc(OC)c(OC)cc3C(=NO)C2C)cc1OC (stereo not drawn), CN(C)CCC1CCN(CCS(=O)(=O)c2cccc(Nc3ncc(-c4cccc(F)c4)cn3)c2)CC1, COc1ccc2ncc(F)c(CCN3CCC(NCc4cc5c(cn4)OCCS5)CC3)c2c1, CC(C)c1ccc(OCC(O)CN(CCN2CCOCC2)C(=O)Nc2ccc(Br)cc2)cc1 (stereo not drawn), COc1ccccc1N1CCN(C(C(=O)NCc2ccc3c(c2)OCO3)c2ccc3c(c2)OCCCO3)CC1 (stereo not drawn), COc1ccc2nccc([C@@H](O)CN3CCC(NC(=O)C(c4cc5ccccc5s4)N4CCN(c5ccccc5OC)CC4)CC3)c2c1 (stereo partly drawn), O=C(NCCCCCN1CCC(c2ccc(O)cc2)CC1)c1ccc(-c2ccccc2)cc1, CCc1cccc2sc(N3CCN(C(=O)c4ccc([N+](=O)[O-])o4)CC3)nc12, Cc1nc2nc(N)nc(N)c2c(C)c1Cc1ccccc1, CC(C(=O)OCCOCn1cnc2c(=O)[nH]c(N)nc21)N(C)C(=O)OC(C)(C)C (stereo not drawn), CCc1c(CCNCCCCCCNC(C)(C)Cc2ccc3c(c2CC)OCO3)ccc(OC)c1OC, COc1ccc(OCCCN2CCCCC2)cc1S(=O)(=O)c1ccc(OCc2ccc(C(F)(F)F)cc2)cc1, CC1(C)N=C(N)N=C(N)N1c1cccc(I)c1, CCCCN1CCN(CCCNc2c3ccccc3nc3ccccc23)CC1
